Source: PubChem BioAssay
Only some compounds are listed: those with a hit (about 2.4% of all), similar ones and a draw of the others.
ADAM10 inh = ADAM10 inhibition, QFRET primary screen | O14672 | recombinant ADAM10, EDANS/DABCYL FRET peptide cleavage, 3 h | inhibition, % at 7 µM | 370,000 tested, 0.62% active;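 active = inhibition above a per-campaign cutoff equal to the mean of compounds falling between control-based bounds plus 3 SD, cut at about 20% in these data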;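 note: 0% = DMSO wells while the 100% control is not disclosed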
CendR NRP1 mod = NRP-1/CendR interaction modulation. O14786. FAM-RPARPAR peptide binding to NRP-1, fluorescence polarization. inhibition, % at 25 µM. 360,000 tested, 0.85% active;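 active = inhibition or corrected inhibition above about 18%, plus a signal ratio from 0.5 to 1.5, limit read from the data, passing the limit was not always enough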
Target sequence (O14786 whole entry, looked up): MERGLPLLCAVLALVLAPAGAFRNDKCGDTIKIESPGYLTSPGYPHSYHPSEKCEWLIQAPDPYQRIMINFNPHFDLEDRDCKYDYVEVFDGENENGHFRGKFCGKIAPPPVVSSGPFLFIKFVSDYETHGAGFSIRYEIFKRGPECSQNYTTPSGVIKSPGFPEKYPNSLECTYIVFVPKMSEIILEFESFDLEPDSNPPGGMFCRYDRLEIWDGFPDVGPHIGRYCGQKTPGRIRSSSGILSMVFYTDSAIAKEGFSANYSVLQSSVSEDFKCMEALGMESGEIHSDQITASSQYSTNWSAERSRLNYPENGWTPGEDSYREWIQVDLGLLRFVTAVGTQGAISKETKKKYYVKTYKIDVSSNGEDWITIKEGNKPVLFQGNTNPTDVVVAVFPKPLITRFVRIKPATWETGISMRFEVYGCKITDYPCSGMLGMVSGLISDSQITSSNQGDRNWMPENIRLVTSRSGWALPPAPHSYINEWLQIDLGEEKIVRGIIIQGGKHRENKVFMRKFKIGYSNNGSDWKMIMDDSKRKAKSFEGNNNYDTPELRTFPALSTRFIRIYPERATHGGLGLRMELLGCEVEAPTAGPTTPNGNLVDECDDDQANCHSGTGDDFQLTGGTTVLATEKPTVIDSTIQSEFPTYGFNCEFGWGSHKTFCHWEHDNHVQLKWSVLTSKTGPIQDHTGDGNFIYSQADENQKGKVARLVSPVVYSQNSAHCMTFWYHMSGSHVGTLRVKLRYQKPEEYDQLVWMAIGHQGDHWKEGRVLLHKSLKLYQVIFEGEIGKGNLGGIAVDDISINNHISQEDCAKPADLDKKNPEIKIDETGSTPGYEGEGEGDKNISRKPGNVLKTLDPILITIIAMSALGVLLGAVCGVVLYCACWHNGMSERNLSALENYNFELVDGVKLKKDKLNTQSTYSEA
APOBEC3A inh = inhibitors of human APOBEC3A DNA deaminase | recombinant A3A, FAM/TAMRA ssDNA deamination fluorescence | 330,000 tested, 0.41% active | P31941 | inhibition, % at 20 µM;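 active = at least 40% inhibition at 20 µM here, with at most 30% in a related deaminase screen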;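 note: plate controls were A3A with DMSO for no effect and wells lacking A3A enzyme for full effect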
APOBEC3G inh = APOBEC3G (human) deaminase inhibition; Q9HC16; AID 493012; inhibition, % at 20 µM; recombinant A3G, ssDNA deamination FAM/TAMRA fluorescence; 330,000 tested, 0.28% active;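 active = inhibition of at least 40% at 20 µM, with no more than 30% in the related APOBEC3A deaminase screen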;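 note: plate controls were DMSO wells with A3G for no effect and wells lacking A3G enzyme for full effect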
ADAM17 inh = inhibitors of human ADAM17; AID 720648; P78536; inhibition, % at 6.95 µM; recombinant ADAM17, EDANS/DABCYL FRET peptide cleavage; 370,000 tested, 0.83% active;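 active = inhibition above the mean of compounds lying between control limits plus 3 SD, set per campaign, cut at about 8.5% in these data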;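 note: 0% = DMSO-only wells as the low control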
APOBEC3A confirm = APOBEC3A (human) deaminase inhibition, confirmed. 1,400 tested, 63% active. recombinant A3A, ssDNA deaminase UDG fluorescence assay. shares compounds with APOBEC3A inh. inhibition, % at 20 µM;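 active = inhibition reaching a set limit, 80% of the first screen's cutoff, at 20 µM in any replicate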;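 note: plate controls were DMSO wells with A3A for no effect and wells lacking A3A enzyme for full effect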
UDG A3A counter = inhibits UDG, flagging false APOBEC3A inhibitors; 1,000 tested, under 10 active; shares compounds with APOBEC3A inh; AID 504714; UDG counterscreen, FAM/TAMRA uracil oligo fluorescence; inhibition, % at 20 µM; call rule not given here
* = called active by the depositor; i = inactive; . = no result shown.

SMILES	ADAM10 inh	CendR NRP1 mod	APOBEC3A inh	APOBEC3G inh	ADAM17 inh	APOBEC3A confirm	UDG A3A counter
CC(=O)N1CCCN(S(=O)(=O)c2ccc3c(c2)c(=O)n(C)c(=O)n3C)CC1	5.0	.	.	.	1.8	.	.
S=c1[nH]nc(-c2n[nH]c3c2CCC3)n1N=Cc1c[nH]c2ccccc12	4.1	.	.	.	-0.2	.	.
Cn1c(=O)oc2cc(S(=O)(=O)Nc3ccccc3)ccc21	3.6	2.6	-3.6	-7.0	-2.0	.	.
CCn1c(SCC(=O)N2CCN(c3ccc(Cl)cc3)CC2)nc2ccccc2c1=O	-3.1	-1.8	44.5*	18.2	-5.1	66.4*	-1.2
COc1ccc(CCNC(=O)CN(C2CCCCC2)S(C)(=O)=O)cc1OC	4.4	2.7	44.3*	24.8	-3.8	57.6*	4.9
CN(CCCS(=O)(=O)[O-])c1ccc(/C=C/c2ccc3ccccc3[n+]2C)cc1	-6.0	14.9	58.0*	24.3	-1.5	68.0*	-3.0
CN1C(=O)C[C@@](C#N)(C(=O)NCCc2ccccc2)[C@H]1c1ccccc1	2.3	.	.	.	-2.4	.	.
COC(=O)C1=C(C)N(Cc2ccccc2)C(=NCCCCO)N[C@H]1CCc1ccccc1	-33.3	-2.1	44.3*	4.1	-11.5	67.1*	-3.2
COCCCn1c(=NC(C)=O)c(C#N)cc2c(=O)n3cccc(C)c3nc21	i	0.9	15.1	16.2	-251.0	.	.
CCN1C(=NCCc2cccs2)N[C@@H](c2cccs2)C(C(=O)OC)=C1C	.	-17.8	53.3*	6.4	.	65.5*	-2.3
Cc1cccc(NC(=O)CSCC(=O)Nc2cc(Cl)ccc2N2CCN(C)CC2)c1	0.8	-15.5	50.9*	7.1	-2.9	26.3	.
CC#CCN1c2ccccc2[C@]23C[C@@H](C(=O)OC)N(C(=O)NC4CCCCC4)C2=NC(C(=O)OC)=C(C(=O)OC)[C@H]13	0.3	8.8	2.4	-5.1	2.8	.	.
Cc1cc(C=O)c(C)n1-c1cccc(C(=O)O)c1	-10.3	-16.3	3.1	2.7	-7.0	.	.
COc1ccc(CC(=O)Nc2cccc(/C(C)=N/NC(=O)c3cccc([N+](=O)[O-])c3)c2)cc1	5.1	-7.6	71.5*	0.7	-2.8	1.0	.
CCC1=[N+](C)CCn2c(C)ccc21	-1.5	0.4	64.0*	26.6	-6.6	76.1*	4.1
COC(=O)C1=C(C)N(Cc2ccccc2)C(=NCc2cccc(C(F)(F)F)c2)N[C@H]1c1cccc(C(F)(F)F)c1	.	-3.0	-1.6	-6.2	.	.	.
Clc1ccc(-c2cc(-c3ccccc3)on2)cc1	-2.7	-1.1	94.8*	-6.9	-1.7	-7.4	-4.0
O=C(Cn1cnc2ccccc2c1=O)N1CCN(Cc2ccc(F)cc2)CC1	3.6	.	.	.	-2.0	.	.
CC(=O)Nc1ccc(Nc2nnc(-c3ccc(C)c(S(N)(=O)=O)c3)c3ccccc23)cc1	7.4	1.1	60.9*	-8.9	-1.6	-0.7	-2.3
O=C(NCc1ccccc1)[C@@H]1CCCN1C(=O)[C@H]1CCCN1C(=O)c1ccc(F)c(F)c1	-7.6	.	.	.	-2.8	.	.
O=C(CSc1nc2ccccc2c(=O)n1-c1ccccc1)NCC1CCCO1 (stereo not given)	3.5	11.3	49.5*	18.3	-2.2	70.9*	-1.9
CCOC(=O)[C@@]12CCC3=C1N(CCC3)C(=O)[C@H](CC(=O)NCc1cccs1)C2	-8.0	.	.	.	-8.6	.	.
CSC1=NC2C(N1)N(C)C(=O)N2C (stereo not given)	-1.5	20.5	57.6*	19.9	-3.6	20.8	.
CCn1nc(C)c(CN2CCC(n3nccc3NC(=O)CCCc3ccccc3)CC2)c1C	-1.2	1.0	-3.3	-8.9	-3.4	.	.
CCSCc1nnc(SCC(=O)Nc2ccc(OC)cc2)n1C	-1.7	-5.8	56.2*	17.7	-7.6	62.7*	5.4
SMILES	ADAM10 inh	CendR NRP1 mod	APOBEC3A inh	APOBEC3G inh	ADAM17 inh	APOBEC3A confirm	UDG A3A counter
Cc1ccc(-c2cnc(C(O)c3cccc(Cl)c3)[nH]2)cc1 (stereo not given)	.	-3.8	.	.	.	.	.
O=C(Cc1ccccc1)NCCSCc1ccc(Cl)cc1	-5.1	5.7	-1.5	-6.2	1.4	.	.
CCOC(=O)c1cnc2ccc(OCC)cc2c1N1CCN(c2ccccc2OC)CC1	.	-2.6	0.7	-0.7	.	.	.
CCn1ncc(-c2ccnc3cc(C(=O)O)nn23)c1C	i	2.1	94.1*	-13.5	-311.0	76.6*	-2.7
CC(=O)Nc1nc(CC(C)C)cc(-c2ccco2)c1C#N	-290.0	10.9	40.3*	15.6	-101.9	51.0*	-2.8
CCC(C)N(C(=O)CSc1nnc(-c2cccnc2)n1C1CCCCC1)C(C)CC (stereo not given)	-6.2	.	.	.	1.5	.	.
O=C(Cn1c2[n+](c3ccc(C(F)(F)F)cc31)CCCCC2)Nc1ccc(Br)cc1	.	6.4	46.8*	12.8	.	14.3*	-3.0
COC(=O)C1=C(C)N(Cc2ccccc2C(F)(F)F)C(=NCC2CC2)NC1c1cccc(F)c1 (stereo not given)	2.3	.	.	.	-0.5	.	.
COCc1c(C(=O)N2CCN(Cc3nc4ccccc4s3)CC2)oc2ccccc12	-1.7	0.7	63.2*	19.9	-2.0	71.5*	-1.8
Cc1cccc(C)c1NC(=O)CN(C)C(=O)c1cc(S(=O)(=O)N2CCOCC2)ccc1N1CCCC1	-9.3	12.8	45.7*	13.3	-3.6	-1.2	.
O=P(c1ccccc1)(c1ccccc1)c1cc(S(=O)(=O)O)ccc1O	-3.3	-6.4	83.4*	16.8	-5.1	63.4*	-1.9
COc1cccc(CNS(=O)(=O)c2ccc3c(c2)NC(=O)CS3)c1	-1.8	12.4	-5.6	-8.1	-1.9	.	.
Cc1[nH]c(=O)c(C#N)c(C)c1CCC(=O)NCc1ccc(Cl)cc1	-10.4	-7.7	70.6*	-6.2	-7.7	5.6	2.1
CN(C)CCOC(=O)C1(c2ccccc2)CCCC1	0.7	5.1	1.4	0.6	-2.0	.	.
OC(c1cccc(Cl)c1)c1nc(-c2ccccc2)cs1 (stereo not given)	3.1	-7.0	.	.	0.2	.	.
N#C/C(=C\c1c(N2CCCCCC2)nc2ccccn2c1=O)C(=O)NC1CCS(=O)(=O)C1 (stereo not given)	-33.4	-30.9	44.2*	-8.8	-10.8	-3.5	-2.1
Cn1c(SCC(=O)Nc2ccc3[nH]c(=O)[nH]c3c2)nnc1-c1ccccc1	-16.6	6.6	2.1	-3.2	-5.8	.	.
CC1(O)C(=O)C2(C)C=CC1C1C(=O)N(c3ccccc3)C(=O)C12 (stereo not given)	-4.8	.	.	.	-5.0	.	.
Cc1ccccc1Cn1cc(COC(=O)N(C)Cc2ccccc2)nn1	-2.5	.	.	.	-7.5	.	.
CCCC[n+]1c2ccccc2cc2ccccc21	i	2.2	55.1*	21.1	-243.6	47.7*	-2.4
